DPM-DC inhibit: inhibitors of Streptococcus pneumoniae diphosphomevalonate decarboxylase | purified DPM-DC, PK/LDH coupled NADH fluorescence | calls only at 10 µM | actives 0.49% (n = 65,000) | AID 556;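 active means the 320 compounds with the highest percent inhibition in the single-dose primary screen, excluding strongly autofluorescent ones, cut at about 32% in these data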;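 further: kinetic rate of NADH fluorescence loss reporting ADP formed by the decarboxylase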
Autofluor 339: intrinsic fluorescence of library compounds, ex339/em460 – biochemical, MLSMR library, data from DPM-DC assay, artefact control, profiling panel. fluorescence fold increase at 10 µM. compound autofluorescence, ex339/em460 nm, NADH buffer; active compounds read high; 1 = no-compound wells, NADH background. actives 5.5% (n = 65,000);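 active means at 10 µM, mean starting fluorescence two-fold or more over control wells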;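 further: signal is the first read of a kinetic run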
MK inhibit: inhibitors of Streptococcus pneumoniae mevalonate kinase | purified MK, PK/LDH-coupled NADH absorbance 340 nm | inhibition, % at 10 µM | actives 0.48% (n = 65,000) | AID 555;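 active means ranked among the strongest by inhibition in the single 10 µM screen, a fixed top-ranked set picked for dose follow-up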
A340 absorber: compounds absorbing at 340 nm; fold change at 10 µM; AID 708; compound absorbance at 340 nm, fold over control; 65,000 tested, under 10 active;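 active means at 10 µM dose, initial 340 nm absorbance at least 2 fold that of control wells; inactive means change under 2 fold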;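 further: initial absorbance extrapolated from kinetic A340 decline of NADH oxidation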
NADH enzymes: blocks coupling enzymes of NAD/NADH assays. IC50, µM (highest dose often 10 µM), for inactives: at the highest dose inhibition. coupled PK/LDH NADH assays, four targets. actives 0.02% (n = 65,000);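 active means single-dose screening hits from any of four coupled enzyme assays that gave an IC50 when retested across doses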;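 further: the DPM-DC format reads NADH fluorescence rather than 340 nm absorbance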
Spn PMK inh: blocks S. pneumoniae phosphomevalonate kinase. purified PMK, PK/LDH-coupled NADH absorbance 340 nm. inhibition, % at 10 µM. actives 0.49% (n = 65,000);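 active means top-ranked compounds by inhibition in the single 10 µM screen, taking a fixed number of the strongest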;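 further: 0% = full reaction with DMSO carrier and 100% = background rate without enzyme reaction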
Starred values were filed as active, the others as inactive; i = inactive; · = no result given; + = active, no number. Hits are enriched below; roughly 6.8% of the tested compounds scored in any of these assays.

SMILES | DPM-DC inhibit | Autofluor 339 | MK inhibit | A340 absorber | NADH enzymes | Spn PMK inh
CN1CCc2c(C#N)c(N3CCCCC3)nc(N3CCOCC3)c2C1 | i | 1.58 | 4.0 | 1.12 | 6.0% | 1.0
O=C(NC1CCCCC1)N(Cc1cc2cc3c(cc2[nH]c1=O)OCCO3)CC1CCCO1 (centres undefined) | · | 4.47* | 9.0 | 1.08 | 10.0% | 11.0
C=CCn1c(CCC(=O)O)ccc1-c1ccccc1 | i | 1.28 | 14.0 | 1.04 | 13.0% | 8.0
COc1ccc(C(=O)N(Cc2nc(-c3ccc(C)cc3)no2)C2CCCCC2)cc1OC | i | 1.09 | 12.0 | 1.02 | 7.0% | 9.0
Cc1cc(N2CCCCC2)n2nc(C)c(-c3ccccc3)c2n1 | i | 1.95 | 8.0 | 1.02 | 9.0% | 9.0
Cc1nc(-c2ccc(NS(C)(=O)=O)cc2)cs1 | i | 1.12 | 5.0 | 1.03 | 2.0% | 0.0
COc1ccc(-c2cc3nc(C)cc(C)n3n2)c(OC)c1 | i | 3.18* | 0.0 | 1.06 | 13.0% | 16.0
O=C(c1c(F)cccc1F)N(Cc1ccccn1)C1CCCC1 | i | 1.01 | 11.0 | 0.99 | 3.0% | 12.0
CN(C)CCNC(=O)c1ccc(CS(=O)(=O)c2ccc(Br)cc2)o1 | i | 1.17 | 6.0 | 1.05 | 5.0% | 8.0
CN(C(=O)c1cnccn1)c1nnc(-c2cccnc2)s1 | i | 1.34 | 3.0 | 1.02 | 11.0% | 30.0*
Cc1ccc(-c2nn3c(C)nnc3s2)cc1NC(=O)c1ccc(-c2ccc(Cl)cc2Cl)o1 | · | 3.68* | 6.0 | 1.15 | 4.0% | 2.0
COC(=O)C1=C(NC(=O)c2ccc(C)c(C)c2)CCS1 | i | 2.71* | 0.0 | 1.02 | 5.0% | 16.0
CCC(Sc1nc2ccccc2c(=O)n1CC1CCCO1)C(=O)NCc1cccnc1 (centres undefined) | i | 1.05 | 9.0 | 0.99 | 3.0% | 0.0
COc1cccc(Oc2coc3c(CN4CCOCC4)c(O)ccc3c2=O)c1 | · | 3.89* | 8.0 | 1.08 | 9.0% | 10.0
CCOc1ccc(CNC(=O)C2CCN(S(=O)(=O)N3CCCC3)CC2)cc1OC | i | 1.06 | 0.0 | 1.02 | 9.0% | 26.0*
Cc1[nH]c2ccccc2c1SCC(=O)N1CCOCC1 | i | 1.05 | 11.0 | 1.01 | 7.0% | 11.0
CCOC(=O)c1c(NC(=O)c2nn(CC)cc2Br)c(C#N)cn1-c1ccccc1 | i | 1.05 | 2.0 | 0.99 | 11.0% | 4.0
O=C(NCc1cccnc1)c1cnc2sccn2c1=O | · | 2.2* | 2.0 | 1.2 | 1.0% | 0.0
O=C(c1ccccc1F)N1CCC(N2CCCCCC2)CC1 | i | 1.07 | 31.0 | 1.05 | 10.0% | 0.0
CN1CCN(c2cc3c(c4c2[nH]c2ccccc24)C(=O)CC(C)(C)C3)CC1 | · | 2.09* | 5.0 | 1.09 | 7.0% | 9.0
CC1CCN(Cc2ccc(NC(=O)CC3Oc4ccccc4NC3=O)cc2)CC1 (centres undefined) | i | 1.08 | 1.0 | 1.01 | 1.0% | 2.0
COc1cc(NC(=O)c2nccnc2C(=O)O)cc(OC)c1 | i | 1.01 | 1.0 | 1 | 2.0% | 0.0
Cc1ccc(S(=O)(=O)c2cc3c(=O)n4ccccc4nc3n(CC3CCCO3)c2=N)cc1 (centres undefined) | i | 1.31 | 5.0 | 1.01 | 12.0% | 6.0
CCOc1ccc2nc(NCCNC(=O)Nc3ccccc3)c(C#N)cc2c1 | i | 1.7 | 8.0 | 1.02 | 10.0% | 14.0
CC(C)CC(=O)Nc1cccc(-c2nc3ccccc3o2)c1 | i | 1.2 | 6.0 | 1.01 | 3.0% | 2.0
SMILES | DPM-DC inhibit | Autofluor 339 | MK inhibit | A340 absorber | NADH enzymes | Spn PMK inh
Cc1oc2cc(OCC(=O)O)ccc2c(=O)c1Oc1ccccc1 | i | 1.28 | 5.0 | 1.05 | 2.0% | 0.0
CN1CCN(CCNC(=O)c2cc3c(=O)n(C)c4ccccc4c3n2C)CC1 | + | 1.75 | 3.0 | 1.06 | 18.0% | 14.0
c1ccc(CCNc2nc3ccccc3n3nnnc23)cc1 | i | 2.58* | 0.0 | 1.05 | 7.0% | 13.0
CCCn1c(SCC#N)nc2c(c1=O)C1(CCCC1)Cc1ccccc1-2 | i | 1.04 | 0.0 | 1.06 | 3.0% | 9.0
CCc1c(C)nc2cc(-c3cc(OC)cc(OC)c3)nn2c1N1CCCC1 | i | 1.26 | 4.0 | 1.02 | 2.0% | 2.0
Cc1ccc(OCCNC(=O)c2ccccc2N)cc1 | · | 2.11* | 4.0 | 1.04 | 2.0% | 0.0
Cc1sc(NC(=O)CSc2nnc(C)c(=O)[nH]2)c(C#N)c1C | i | 1.02 | 0.0 | 1.01 | 4.0% | 13.0
COc1ccc(-c2cc(C(F)(F)F)nc(SCCC(=O)N3CCN4CCCC4C3)n2)cc1 (centres undefined) | + | 2.33* | 10.0 | 1.11 | 16.0% | 1.0
CN1C(=O)c2ccccc2C(C(=O)O)C1c1cn(C)c2ccccc12 (centres undefined) | i | 1.15 | 7.0 | 0.99 | 7.0% | 13.0
Cc1cc(NC(=O)CSc2nc(-c3cccs3)cc(C(F)(F)F)n2)no1 | i | 1.25 | 0.0 | 1.1 | 6.0% | 15.0
CN(CC1CCCO1)S(=O)(=O)c1ccc(C(=O)Nc2nc(-c3ccccn3)cs2)cc1 (centres undefined) | i | 1.13 | 0.0 | 1.09 | 5.0% | 5.0
CC1CCCC(C)N1C(=O)CSc1nnc(C2CCCCC2)o1 (centres undefined) | i | 1.15 | 7.0 | 0.99 | 6.0% | 6.0
O=C(c1ccc(F)cc1)N1CCC(N2CCCCCC2)CC1 | + | 1.18 | 78.0* | 1.08 | 82.0% | 90.0
CCOC(=O)C(CO)(NC(C)=O)C(=O)OCC | i | 1.12 | 0.0 | 1.03 | 4.0% | 12.0
CCCCn1c(=O)n(C)c(=O)c2c(C(F)(F)F)cc(-c3ccncc3)nc21 | · | 2.11* | 0.0 | 1.1 | 6.0% | 12.0
CCCN1c2cccc3cccc(c23)S1(=O)=O | · | 2.25* | 12.0 | 1.05 | 7.0% | 2.0
Nc1nnc(-c2ccco2)s1 | i | 1.01 | 3.0 | 1.03 | 4.0% | 0.0
COc1ccc(CCNC(=O)c2ccc(NS(=O)(=O)c3c(C)noc3C)cc2)cc1OC | i | 1.11 | 4.0 | 1.01 | 4.0% | 9.0
CCc1nc(SCC(=O)NCCc2ccc(OC)c(OC)c2)c2c(=O)n(C)c(=O)n(C)c2n1 | i | 1.08 | 4.0 | 1.03 | 1.0% | 0.0
Cc1onc(-c2ccccc2Cl)c1C(=O)NCCn1c(C)cc2ccccc21 | i | 1.04 | 5.0 | 0.98 | 3.0% | 7.0
COc1ccc2c(c1)c(=O)oc1cc(OCC(=O)NC3CC3)ccc12 | · | 3.72* | 7.0 | 1.1 | 6.0% | 4.0
CCSc1nc(-c2ccc(OC)cc2)n(-c2nc3ccccc3s2)n1 | i | 1.46 | 16.0 | 1.03 | 7.0% | 4.0
OCCNCC1(O)C2CC3CC(C2)CC1C3 (centres undefined) | i | 1.06 | 12.0 | 0.99 | 15.0% | 26.0*
